Assay in all cases: NCI-60 one-dose screen, 48 h (100 = growth as untreated, 0 = no growth, -100 = all killed)
One experiment concerns SNB-75 CNS. The conditions noted are these: 10 µM unless noted.
Another experiment relates to SNB-19 CNS. The conditions noted are these: 10 µM unless noted.
The subject of another experiment is PC-3 prostate. The conditions noted are these: 10 µM unless noted.
A further experiment has as its system UACC-62 melanoma. The conditions noted are these: 10 µM unless noted.
The subject of a further experiment is LOX IMVI melanoma. The conditions noted are these: 10 µM unless noted.
A further experiment relates to SK-MEL-28 melanoma. The conditions noted are these: 10 µM.
The next experiment concerns SK-MEL-2 melanoma. The conditions noted are these: 10 µM unless noted.
Another experiment concerns SN12C renal. The conditions noted are these: 10 µM unless noted.
Another experiment relates to UO-31 renal. The conditions noted are these: 10 µM unless noted.
The next experiment relates to TK-10 renal. The conditions noted are these: 10 µM unless noted.
In a further experiment the test system is ACHN renal. The conditions noted are these: 10 µM unless noted.
For another experiment, the system named is A498 renal. The conditions noted are these: 10 µM unless noted.
In a further experiment the test system is CCRF-CEM leukemia. The conditions noted are these: 10 µM unless noted.
Another experiment relates to MOLT-4 leukemia. The conditions noted are these: 10 µM unless noted.
The subject of another experiment is SR leukemia. The conditions noted are these: 10 µM unless noted.
The test system of the next experiment is U251 CNS. The conditions noted are these: 10 µM unless noted.
The test system of another experiment is SK-MEL-5 melanoma. The conditions noted are these: 10 µM unless noted.
The test system of a further experiment is EKVX NSCLC. The conditions noted are these: 10 µM unless noted.
Another experiment has as its system CAKI-1 renal. The conditions noted are these: 10 µM unless noted.

The panel holds about 83,000 compounds, 20% with a hit somewhere; the sample as a whole holds those more often.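 Single-dose data. Exposure time 48 hours. Values below 10 considered active.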 A number with no mark means an inactive call. The source made the active and inactive calls.

Take `CN=c1ccc2nc3ccc(N)cc3sc-2c1`: the growth in the experiment with SNB-75 CNS was 33.6%; in the experiment with SNB-19 CNS it was 30.9%; in the experiment with PC-3 prostate it was 5.54% (active); in the experiment on UACC-62 melanoma, 15.8%; in the experiment on LOX IMVI melanoma, 2.59% (active); in the experiment with SK-MEL-28 melanoma, 51.7%. In addition, the growth with SK-MEL-2 melanoma was -0.853% (active); in the experiment on SN12C renal it was 17%; in the experiment on UO-31 renal, 60.7%; in the experiment on TK-10 renal, 49.4%; with ACHN renal, 42.2%; in the experiment on A498 renal it was 79.9%. Further, the growth in the experiment with CCRF-CEM leukemia was 21.5%; in the experiment with MOLT-4 leukemia, 1.3% (active); in the experiment with SR leukemia, 38%.
With `COc1cc(/C(C#N)=C/c2nc3c(N4CCOCC4)nc(Cl)nc3n2C)cc(OC)c1OC`, the growth in the experiment with SNB-75 CNS was -9.92% (active); with SNB-19 CNS it was 17.7%; in the experiment with U251 CNS it was 8.74% (active); with PC-3 prostate, 10.6%; with SK-MEL-5 melanoma, -38.3% (active); in the experiment on UACC-62 melanoma, 2.78% (active). Further, the growth is 8.21% (active) in the experiment with LOX IMVI melanoma; 46% in the experiment on SK-MEL-28 melanoma; 57.3% with SK-MEL-2 melanoma; 35.2% with EKVX NSCLC; 14.9% in the experiment with SN12C renal; -1.84% (active) with UO-31 renal. Moreover, the growth with TK-10 renal was 50.5%; in the experiment with ACHN renal it was 13.7%; in the experiment on A498 renal, -28.1% (active); in the experiment on CCRF-CEM leukemia, 14.4%; with MOLT-4 leukemia, 9.93% (active); in the experiment on SR leukemia, 27.9%.
As to `CC[C@@H](C)[C@H](NC(=O)Cn1cc(CNC(=O)[C@@H](NC(=O)OCc2ccccc2)C(C)C)nn1)C(=O)O`, the growth in the experiment on SNB-75 CNS is 101%; with SNB-19 CNS, 106%; in the experiment on U251 CNS it was 104%; with PC-3 prostate it was 97.2%; in the experiment with SK-MEL-5 melanoma, 102%; in the experiment on UACC-62 melanoma, 100%. Also, the growth with LOX IMVI melanoma was 99.7%; in the experiment on SK-MEL-28 melanoma, 113%; in the experiment on SK-MEL-2 melanoma, 110%; in the experiment with EKVX NSCLC, 100%; in the experiment on SN12C renal, 97.1%; with UO-31 renal, 95.1%. Also, the growth with TK-10 renal was 112%; in the experiment on CAKI-1 renal, 88.4%; in the experiment with A498 renal, 98.9%; in the experiment on CCRF-CEM leukemia, 106%; with MOLT-4 leukemia, 109%; in the experiment on SR leukemia, 101%.
Take `COc1ccc(Nc2nc(N/N=C/c3ccc(O)cc3)nc(Nc3ccc([N+](=O)[O-])cc3)n2)cc1`: the growth is 104% in the experiment with SNB-75 CNS; 101% in the experiment on SNB-19 CNS; 104% with U251 CNS; 108% in the experiment with PC-3 prostate; 110% in the experiment with UACC-62 melanoma; 107% in the experiment on LOX IMVI melanoma. Moreover, the growth is 104% in the experiment on SK-MEL-28 melanoma; 103% in the experiment on SK-MEL-2 melanoma; 103% with SN12C renal; 103% in the experiment on UO-31 renal; 115% in the experiment on TK-10 renal; 103% with ACHN renal. For the same compound, the growth in the experiment with CAKI-1 renal is 123%; in the experiment with A498 renal, 105%; in the experiment on CCRF-CEM leukemia it was 99.9%; with MOLT-4 leukemia it was 108%; with SR leukemia, 105%.
Regarding `CC(C)c1ccc(S(=O)(=O)NC(=O)NC2CCCC2)cc1`, the growth with SNB-75 CNS was 101%; in the experiment on SNB-19 CNS it was 100%; in the experiment on U251 CNS it was 101%; in the experiment with PC-3 prostate, 99.9%; in the experiment on SK-MEL-5 melanoma, 101%; with UACC-62 melanoma it was 94.7%. Besides, the growth is 97.7% with LOX IMVI melanoma; 103% in the experiment on SK-MEL-28 melanoma; 98.1% with EKVX NSCLC; 97.1% in the experiment on SN12C renal; 95.4% in the experiment on UO-31 renal; 101% in the experiment on TK-10 renal. The growth was 103% with ACHN renal; 96.7% in the experiment with CAKI-1 renal; 102% in the experiment on A498 renal; 98% in the experiment on CCRF-CEM leukemia; 94.6% with MOLT-4 leukemia; 95.6% in the experiment with SR leukemia.
As for `S=C1NC2(c3ccccc3)CCC(=S)N2c2ccccc21` (stereo not given), the growth with SNB-19 CNS was 97.6%; in the experiment on U251 CNS it was 95%; in the experiment with PC-3 prostate it was 96.7%; in the experiment on UACC-62 melanoma, 92%; in the experiment on LOX IMVI melanoma, 99.7%; in the experiment with SK-MEL-28 melanoma it was 114%. The growth in the experiment with SK-MEL-2 melanoma is 97.1%; in the experiment with EKVX NSCLC it was 100%; in the experiment on SN12C renal it was 96.8%; with UO-31 renal, 86.2%; with TK-10 renal, 124%; with ACHN renal, 108%. The growth in the experiment with CAKI-1 renal is 78.7%; in the experiment with CCRF-CEM leukemia it was 101%; with MOLT-4 leukemia it was 97.5%; in the experiment on SR leukemia, 92.9%.
With `O=c1oc2ccc(Br)cc2c(=O)n1-c1ccc(F)cc1F`, the growth with SNB-75 CNS is -12.1% (active); in the experiment on SNB-19 CNS, 12.5%; with U251 CNS, 7.07% (active); with PC-3 prostate it was 0.771% (active); in the experiment with UACC-62 melanoma it was -0.768% (active); in the experiment with LOX IMVI melanoma, 12.6%. In addition, the growth is 20.3% with SK-MEL-28 melanoma; -16.1% (active) in the experiment on SK-MEL-2 melanoma; 39% in the experiment on EKVX NSCLC; 6.17% (active) in the experiment on SN12C renal; 3.24% (active) in the experiment with UO-31 renal; 11.6% with TK-10 renal. The growth was 4.95% (active) in the experiment with ACHN renal; -16.6% (active) in the experiment on CAKI-1 renal; -39% (active) in the experiment on A498 renal; 14.1% with CCRF-CEM leukemia; 17.5% in the experiment on MOLT-4 leukemia.
With `O=C(Nc1ccc(I)cc1F)c1cc(Cl)ccc1O`, the growth was -24.3% (active) with SNB-75 CNS; 0.895% (active) in the experiment with U251 CNS; 3.02% (active) in the experiment on PC-3 prostate; -18.8% (active) in the experiment on UACC-62 melanoma; 0.0612% (active) with LOX IMVI melanoma; -4.2% (active) with SK-MEL-28 melanoma. Moreover, the growth in the experiment with SK-MEL-2 melanoma was -30.8% (active); with EKVX NSCLC, 7.55% (active); with SN12C renal, 2.43% (active); in the experiment with UO-31 renal, 9.04% (active); in the experiment on TK-10 renal, 10.5%; in the experiment with ACHN renal it was 6.15% (active). The growth with CAKI-1 renal was -12% (active); in the experiment with A498 renal, -64.4% (active); in the experiment with CCRF-CEM leukemia, 7.89% (active); with MOLT-4 leukemia it was -30.5% (active).

(Values after PubChem BioAssay (NCI).)
